# Results published in PubChem BioAssay.
# The source made the active and inactive calls. Unless noted, no rule for the calls is given here.
# Tests used:
# [1] = compound effects on lung adenocarcinoma cell viability – A549, calcein-AM fluorescence, 48 h, basal, profiling panel (AID 1162); conditions: higher = more signal; also: test concentration not given here
# [2] = compound effects on differentiated 3T3-L1 adipocyte viability – cell-based, 3T3-L1 adipocytes, calcein-AM fluorescence, 48 h, basal, profiling panel (AID 1163); conditions: 3T3-L1 adipocytes viability, higher = more signal; also: test concentration not given here
# [3] = compound effects on hepatocellular carcinoma cell viability – HepG2, calcein-AM fluorescence, 48 h, basal, profiling panel (AID 1164); conditions: higher = more signal; also: test concentration not given here
# [4] = compound effects on multiple myeloma cell viability – MM1S, calcein-AM fluorescence, 48 h, basal, profiling panel (AID 1165); conditions: higher = more signal; also: test concentration not given here
# [5] = calcein-AM signal in unstimulated myeloma cells – cell-based, calcein-AM fluorescence, 48 h, PK04 Diversity Set, profiling panel (AID 1166); conditions: RPMI8226 myeloma viability, higher = more signal;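 also: cells grown under basal conditions without added stimulus; test concentration not given here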
# [6] = JC-1 mitochondrial signal, unstimulated HepG2 cells – cell-based, JC-1 fluorescence, 24 h, 100 nL compound, profiling panel (AID 1167); conditions: HepG2 mitochondrial potential, higher = more signal; also: test concentration not given here
# [7] = JC-1 mitochondrial signal, unstimulated adipocytes – cell-based, JC-1 fluorescence, 3T3-L1 adipocytes, 24 h, 100 nL compound, profiling panel (AID 1168); conditions: JC-1 mitochondrial fluorescence, higher = more signal, called active from +8 up or from −8 down; also: test concentration not given here
# [8] = JC-1 mitochondrial signal, unstimulated myeloma cells – cell-based, JC-1 fluorescence, RPMI8226, 24 h, 100 nL compound, profiling panel (AID 1169); conditions: JC-1 mitochondrial potential fluorescence, higher = more signal; also: test concentration not given here
# [9] = JC-1 mitochondrial signal, unstimulated MM1S myeloma – cell-based, JC-1 fluorescence, 24 h, 100 nL compound, profiling panel (AID 1170); conditions: MM1S mitochondrial potential, higher = more signal; also: test concentration not given here
# [10] = resazurin metabolic signal in A549 cells – cell-based, resazurin fluorescence, 24 h, PK04 Diversity Set, profiling panel (AID 1171); conditions: A549 viability, higher = more signal, called active from +8 up or from −8 down; also: test concentration not given here
# [11] = resazurin metabolic signal in HepG2 cells – cell-based, resazurin fluorescence, 24 h, PK04 Diversity Set, profiling panel (AID 1172); conditions: HepG2 viability, higher = more signal; also: test concentration not given here
# [12] = budding yeast growth changes without added modifier – OD600, strain BY4716, 24 h, basal condition, primary screen (AID 1173); conditions: S. cerevisiae BY4716 growth, OD600, 24 h; higher = more signal, called active from +8 up or from −8 down
# [13] = viability profiling in MM1S myeloma cells – cell-based, resazurin fluorescence, basal, 24 h, PK04 Diversity Set, profiling panel (AID 1174); conditions: higher = more signal, called active from +8 up or from −8 down; also: test concentration not given here
# [14] = target: Dihydroorotate dehydrogenase (quinone), mitochondrial (Plasmodium falciparum (isolate 3D7)) (UniProt Q08210); test: inhibition of P. falciparum DHODH – biochemical, C-terminal His tag, absorbance 600 nm, primary screen (AID 1175); conditions: PfDHODH enzyme, DCIP absorbance 600 nm; higher = more signal, called active from +8 up or from −8 down;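 also: recombinant parasite enzyme with a five histidine tag at its C terminus; test concentration not given here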
# [15] = inhibition of PAO1 biofilm formation – strain PAO1, LB-PBS medium, absorbance 600 nm, primary screen (AID 1176); also: test concentration not given here; conditions: P. aeruginosa PAO1 growth/biofilm, A600, 12 h; higher = more signal
# [16] = growth modulation of vineyard yeast isolate – strain RM11-1a, OD600, basal, 24 h, primary screen (AID 1177);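 also: cultures grown under basal conditions with no added stressor; test concentration not given here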; conditions: S. cerevisiae RM11-1a growth, OD600, 24 h; higher = more signal, called active from +8 up or from −8 down
# [17] = growth of efflux-deficient E. coli DRC39 – strain DRC39, OD650, 24 h, E. coli filamentation inducers, primary screen (AID 1178);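 also: growth measured as culture turbidity by optical density at 650 nm; test concentration not given here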; conditions: E. coli DRC39 acrAB, higher = more signal, called active from +8 up or from −8 down
# [18] = growth of efflux-deficient E. coli DRC39 – strain DRC39, OD650, 48 h, E. coli filamentation inducers, primary screen (AID 1179);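 also: screen aims at cell division blockers that make cells filament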; conditions: E. coli DRC39 delta-acrAB growth, higher = more signal, called active from +8 up or from −8 down
# [19] = viability profiling in RPMI8226 myeloma cells – cell-based, resazurin fluorescence, basal, 24 h, PK04 Diversity Set, profiling panel (AID 1180); conditions: higher = more signal;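 also: RPMI8826 multiple myeloma cell line at 5000 cells per well; test concentration not given here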
# [20] = target: E3 ubiquitin-protein ligase XIAP (Homo sapiens) (UniProt P98170); test: small molecules binding XIAP protein – biophysical, small-molecule microarray, fluorescence 635 nm, primary screen (AID 1181); conditions: higher = more signal;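 also: score merges 667 nm emission and signal to noise over triplicate slides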
# E3 ubiquitin-protein ligase XIAP (Homo sapiens), sequence (P98170 whole entry, looked up): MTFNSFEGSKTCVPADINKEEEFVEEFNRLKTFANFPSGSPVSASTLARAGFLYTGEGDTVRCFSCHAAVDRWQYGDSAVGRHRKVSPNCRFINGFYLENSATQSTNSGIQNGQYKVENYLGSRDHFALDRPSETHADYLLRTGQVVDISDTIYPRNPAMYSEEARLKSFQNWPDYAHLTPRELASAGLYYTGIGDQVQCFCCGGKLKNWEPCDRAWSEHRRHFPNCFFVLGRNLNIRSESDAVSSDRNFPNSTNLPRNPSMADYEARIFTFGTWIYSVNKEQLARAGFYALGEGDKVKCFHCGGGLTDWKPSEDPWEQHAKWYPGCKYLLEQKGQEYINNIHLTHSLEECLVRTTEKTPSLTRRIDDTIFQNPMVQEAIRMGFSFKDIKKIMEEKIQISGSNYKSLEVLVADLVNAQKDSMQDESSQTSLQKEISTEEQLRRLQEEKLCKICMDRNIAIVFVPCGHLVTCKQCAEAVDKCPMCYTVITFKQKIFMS
# Dihydroorotate dehydrogenase (quinone), mitochondrial (Plasmodium falciparum (isolate 3D7)), sequence (Q08210 whole entry, looked up): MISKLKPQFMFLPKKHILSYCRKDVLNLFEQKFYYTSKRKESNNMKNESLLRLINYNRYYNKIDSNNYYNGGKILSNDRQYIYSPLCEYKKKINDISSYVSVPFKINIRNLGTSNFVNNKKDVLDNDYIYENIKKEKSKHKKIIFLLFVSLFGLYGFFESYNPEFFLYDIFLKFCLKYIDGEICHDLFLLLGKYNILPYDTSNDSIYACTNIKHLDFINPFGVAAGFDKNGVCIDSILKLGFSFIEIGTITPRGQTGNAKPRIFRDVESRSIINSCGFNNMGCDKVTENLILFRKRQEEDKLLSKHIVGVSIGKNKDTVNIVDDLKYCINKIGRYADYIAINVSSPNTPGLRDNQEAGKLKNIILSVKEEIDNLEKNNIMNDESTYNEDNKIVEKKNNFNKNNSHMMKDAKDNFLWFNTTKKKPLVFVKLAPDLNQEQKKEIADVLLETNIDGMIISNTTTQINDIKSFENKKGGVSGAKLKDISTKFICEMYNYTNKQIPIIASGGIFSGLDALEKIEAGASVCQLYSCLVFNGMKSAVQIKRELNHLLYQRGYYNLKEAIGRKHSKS
SMILES,z-score [1],z-score [2],z-score [3],z-score [4],z-score [5],z-score [6],z-score [7],z-score [8],z-score [9],z-score [10],z-score [11],z-score [12],z-score [13],composite z-score [14],z-score [15],z-score [16],z-score [17],z-score [18],z-score [19],composite z-score [20]
CC#CCO[Si](C#CCCCCCC)(C(C)C)C(C)C,-0.5,-0.381,-0.23,-1.52,-1.03,-1.15,-0.552 (inactive),-0.69,-1.3,0.518 (inactive),0.296,-9.54 (active),0.486 (inactive),-0.487 (inactive),0.501 (inactive),0.0606 (inactive),-0.0081 (inactive),0.448 (inactive),0.166,-0.22
CO[C@H]1O[C@H](CO)[C@@H](OC(=O)Nc2ccccc2)[C@@H]2OC(=O)[C@H](Cc3ccccc3)C/C=C/C[C@@H](Cc3ccccc3)C(=O)O[C@@H]12,-0.152,0.385,0.358,-1.22,-2.46,-0.928,0.799 (inactive),-0.865,-1.45,-2.94 (inactive),-1.41,0.411 (inactive),-3.52 (inactive),-1.69 (inactive),0.385 (inactive),0.887 (inactive),1.04 (inactive),1.99 (inactive),-2.26,0.288
COc1ccc(CC[C@H](O)c2cccc(OCC(=O)OC(C)(C)C)c2)cc1,-1.42,0.71,-2.12,-2.52,-1.31,-2.71,1.69 (inactive),-0.84,-0.835,0.41 (inactive),0.657,-4.45 (inactive),-0.25 (inactive),-1.82 (inactive),0.475 (inactive),0.69 (inactive),0.791 (inactive),0.573 (inactive),-0.204,-0.121
C=CCNC(=O)[C@@H]1[C@H]2C(=O)O[C@H](c3ccccc3)[C@H](c3ccccc3)N2[C@H](c2ccc(O)cc2)[C@@]12C(=O)Nc1ccc(C#CC3(O)CCCCCC3)cc12,-1.04,0.889,-0.522,-1.67,-3.93,-2.28,-0.41 (inactive),-0.748,-0.188,0.0696 (inactive),-0.285,0.0504 (inactive),-0.205 (inactive),0.0708 (inactive),0.498 (inactive),0.117 (inactive),0.6 (inactive),0.0092 (inactive),-1.57,-0.154
Cc1ccc(S[C@]2(C(=O)NCCN3CCOCC3)CC(=O)N(C3CCCCC3)[C@@H]2c2ccc(CO)cc2I)cc1,0.312,0.0138,0.293,-2.42,-2.46,2.54,0.11 (inactive),-0.457,-1.53,2.04 (inactive),1.5,-0.0113 (inactive),0.482 (inactive),0.88 (inactive),-0.447 (inactive),1.27 (inactive),0.464 (inactive),0.677 (inactive),-1.29,-0.302
CC(=O)c1ccc(C(O)C2C=CC3C(=O)N(C)C(=O)C3N2NC(=O)OC(C)(C)C)cc1 (stereo not given),-1.02,-0.701,-0.831,-0.682,-0.193,-1.29,-0.82 (inactive),-0.539,0.485,-0.659 (inactive),-1.69,1.74 (inactive),-1.04 (inactive),0.625 (inactive),0.378 (inactive),0.845 (inactive),-0.9 (inactive),-0.47 (inactive),-1.05,0.155
O=C1O[C@@H](c2ccccc2)[C@@H](c2ccccc2)N2[C@@H](c3ccc(O)cc3)[C@]3(C(=O)Nc4ccc(C#CC5=CCCCC5)cc43)[C@@H](C(=O)N3CCCCCCC3)[C@H]12,-0.361,0.967,0.606,0.212,-1.72,0.41,0.571 (inactive),-0.527,0.135,-0.77 (inactive),-0.109,-1.2 (inactive),0.158 (inactive),-1.81 (inactive),1.22 (inactive),-0.976 (inactive),0.326 (inactive),-0.199 (inactive),0.177,0.691
CCOC(=O)C[C@H]1[C@H](OC(=O)Cc2ccc3c(c2)OCO3)[C@@H](NC(=O)c2ccccc2)c2cc(OCCCO)ccc2N1C(=O)Cc1ccc(OC)cc1,3.09,1.19,1.01,0.856,0.434,1.53,-0.947 (inactive),0.133,-0.851,0.0119 (inactive),-0.0111,-0.644 (inactive),-0.234 (inactive),-1.37 (inactive),0.407 (inactive),-1.86 (inactive),1.68 (inactive),2.05 (inactive),0.636,-0.162
O=C1O[C@H](c2ccccc2)[C@H](c2ccccc2)N2[C@H]1[C@@H](C(=O)N1CCN(c3ncccn3)CC1)[C@]1(C(=O)Nc3ccccc31)[C@H]2c1ccc(O)cc1,0.947,1.36,0.406,-1.28,-4,-1.26,1.04 (inactive),-1.06,0.183,0.371 (inactive),-0.291,0.688 (inactive),-0.73 (inactive),0.447 (inactive),0.641 (inactive),2.29 (inactive),0.179 (inactive),0.481 (inactive),-1.2,-0.13
C[C@]1(C(=O)NCC(F)(F)F)c2ccccc2C(=O)N(Cc2ccc(OC(F)(F)F)cc2)[C@H]1c1ccc(CO)cc1,0.377,0.194,0.334,0.0863,-1.37,0.756,-0.235 (inactive),1.04,0.157,0.0382 (inactive),0.2,-0.139 (inactive),-0.296 (inactive),0.182 (inactive),1.48 (inactive),-0.353 (inactive),-0.414 (inactive),-1 (inactive),0.14,0.212
NCCCC[C@@H]1NC(=O)[C@H]2C[C@@H](C(=O)NCc3ccc(F)cc3)[C@@H](c3cccc(OCCO)c3)N2C1=O,0.172,-0.716,1.13,-0.893,-0.259,-2.23,0.13 (inactive),-0.968,-0.894,0.858 (inactive),-1.49,-0.956 (inactive),0.646 (inactive),0.22 (inactive),0.379 (inactive),1.57 (inactive),0.71 (inactive),0.896 (inactive),1.04,-0.271
CC(C)(C)OC(=O)CC[C@]1(C(N)=O)N=C(c2ccc(OCCCO)cc2)O[C@H]1c1ccccc1CN=[N+]=[N-],0.249,0.434,0.088,-0.0887,-0.387,-1.01,0.352 (inactive),0.469,0.0608,0.316 (inactive),0.0283,0.632 (inactive),0.455 (inactive),0.369 (inactive),-0.568 (inactive),1.55 (inactive),2.09 (inactive),0.64 (inactive),0.282,0.108
COC(=O)[C@@]1(Cc2ccc(F)cc2)[C@H]2c3cc(C(=O)N(C)C)n(CCO)c3C[C@H]2CN1C(=O)c1ccccc1,-0.371,-0.173,0.318,0.563,0.382,-2.03,-0.453 (inactive),0.161,0.243,-1.59 (inactive),-0.359,-0.092 (inactive),-0.438 (inactive),-0.844 (inactive),0.865 (inactive),-0.251 (inactive),-0.356 (inactive),-0.0099 (inactive),-0.0323,0.49
O=C(NCC(F)(F)F)[C@@H]1c2ccccc2C(=O)N(CC23CC4CC(CC(C4)C2)C3)[C@H]1c1ccc(CO)cc1,1.5,1.27,2.14,-0.347,0.777,1.08,-0.154 (inactive),0.417,-0.457,0.637 (inactive),0.26,-2.11 (inactive),-1.04 (inactive),-2.32 (inactive),1.43 (inactive),-2.97 (inactive),1.05 (inactive),0.823 (inactive),0.582,0.341
C=CCC(OC(C)=O)[C@@H]1[C@@H](N(Cc2ccc(-c3cccc(C(F)(F)F)c3)o2)C(=O)Cc2ccc(F)cc2)c2cc(OCCCO)ccc2N1C(=O)c1ccc2ccccc2c1 (stereo not given in full),-0.292,0.499,0.966,0.353,0.366,2.03,0.294 (inactive),-0.793,0.251,0.116 (inactive),0.589,-0.382 (inactive),0.81 (inactive),-1.26 (inactive),-0.194 (inactive),-0.423 (inactive),0.227 (inactive),0.369 (inactive),0.934,-0.224
O=C1OCCC=C[C@H]2OC34C=CCN(CCN5CCOCC5)C(=O)[C@H]3N(CCCO)C(=O)[C@@H]4C12 (stereo not given in full),0.531,0.473,0.127,-0.0305,-0.0605,-0.338,1.33 (inactive),0.398,-0.139,-0.784 (inactive),-0.368,-0.494 (inactive),-0.525 (inactive),0.394 (inactive),-0.481 (inactive),0.23 (inactive),-0.418 (inactive),-0.822 (inactive),-0.62,0.0143
